# Results: the supplement of paper PMC10498489
# In all, about 2,300 compounds went through this assay and about 330 (14%) showed activity. Only a sample is shown. Unmarked numbers belong to inactive results.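 The calls were made as follows: active = median modified Z-score above 1.96; inactive = 1.96 or below.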
# Tested on: HepG2 Srxn1-GFP reporter cells (+30 nM CDDO-Me)
# Test: Srxn1-GFP intensity median modified Z-score relative to plate median; higher = stronger NRF2 / oxidative stress reporter activation, active = hit call of the paper
# Conditions: 10 µM; exposure time: 24h
# In short: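 Compound at 10 μM was applied with an NRF2 activator at 30 nM to HepG2 Srxn1-GFP BAC reporter cells for 24 h, in DMSO at no more than 0.1%, using three replicate 96-well plates seeded at 20,000 cells per well. Fixed, Hoechst-stained cells were imaged confocally and cytoplasmic GFP was scored for each cell, with images under 100 cells left out. The figure reported is the replicate median of the per-plate modified Z-score of GFP intensity. Scaling relied on 1.4826 × median absolute deviation.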
row,SMILES,Srxn1-GFP intensity median modified Z-score
1,CC(C)C(=O)Nc1ccc([N+](=O)[O-])c(C(F)(F)F)c1 [euspeclibcmpd362],3.07 (active)
2,CCCSc1ccc2[nH]c(=NC(=O)OC)[nH]c2c1 [euspeclibcmpd630],3.71 (active)
3,CC1(C)C(=O)C=C[C@@]2(C)C1CC(=O)[C@]1(C)C2CC[C@@]2(C)[C@H](c3ccoc3)OC(=O)C3O[C@]321 (stereo partly drawn) [euspeclibcmpd1588],13 (active)
4,Cc1c2oc3c(C)ccc(C(=O)OC(C)C4NC(=O)C(C(C)C)N(C)C(=O)CN(C)C(=O)C5CCCN5C(=O)C(C(C)C)NC4=O)c3[nH]c-2c(C(=O)OC(C)C2NC(=O)C(C(C)C)N(C)C(=O)CN(C)C(=O)C3CCCN3C(=O)C(C(C)C)NC2=O)c(=N)c1=O (stereo not drawn) [euspeclibcmpd955],-2.39
5,COc1c(O)c(C)c(C=CC(C)=CCC=C(C)CCC=C(C)CCC=C(C)CCC=C(C)CCC=C(C)CCC=C(C)CCC=C(C)CCC=C(C)CCC=C(C)C)c(O)c1OC [euspeclibcmpd1853],-0.0742
6,O=C(C=Cc1ccc(O)c(O)c1)O[C@@H]1C[C@](O)(C(=O)O)C[C@@H](O)[C@H]1O [euspeclibcmpd1682],1.16
7,CCC(=O)OCC(=O)C1(OC(=O)CC)C(C)CC2C3CC=C4CC(=O)C=CC4(C)C3(Cl)C(O)CC21C (stereo not drawn) [euspeclibcmpd31],-0.85
8,CC(C)=CCOc1ccc2c(=O)c(-c3ccccc3)coc2c1,0.352
9,CC(C)Cn1cnc2c(=N)[nH]c3ccccc3c21 [euspeclibcmpd542],-0.55
10,COCCOC(=O)C1=C(C)N=C(C)C(C(=O)OC(C)C)C1c1cccc([N+](=O)[O-])c1 (stereo unspecified) [euspeclibcmpd585],0.492
11,O=C(O)CCCCCCCCCCCCC1C=CCC1 (stereo not drawn) [euspeclibcmpd1516],10.6 (active)
12,O=C(Cc1c[nH]c2ccccc12)NCCc1c[nH]c2ccccc12,1.76
13,CCC(=O)c1c(O)cc(O)cc1O [euspeclibcmpd1034],0.366
14,O=C(C=Cc1ccc(O)cc1)c1ccccc1O [euspeclibcmpd2063],-0.0605
15,NC(=O)COC(=O)c1ccccc1Nc1cccc(C(F)(F)F)c1,1.26
16,CCC(C(=O)O)c1ccccc1 (stereo unspecified) [euspeclibcmpd2274],-0.651
17,O=c1oc2ccccc2cc1O [euspeclibcmpd2250],-0.381
18,COc1cc(C)c(C(=O)Oc2cc(C)c(C(=O)O)c(O)c2C)c(OC)c1C [euspeclibcmpd1550],1.38
19,COc1ccc2c(c1OC)OC[C@@H](c1ccc(OC)c(OC)c1OC)C2 [euspeclibcmpd1365],0.0257
20,N=c1[nH]c(N)ccc1N=Nc1ccccc1 [euspeclibcmpd230],0.85
21,NCCC(=O)NC(Cc1c[nH]cn1)C(=O)O (stereo not drawn) [euspeclibcmpd1431],-0.178
22,COC(=O)/C=C/C(=O)OC [euspeclibcmpd923],6.34 (active)
23,CCCc1nc(=N)c(C[n+]2ccccc2C)c[nH]1 [euspeclibcmpd493],-0.6
24,COc1ccc(-c2cc(=O)c3c(O)c(OC)c(O[C@H]4O[C@H](CO[C@@H]5O[C@@H](C)[C@H](O)[C@@H](O)[C@H]5O)[C@@H](O)[C@H](O)[C@H]4O)cc3o2)cc1 [euspeclibcmpd1421],-0.512

row,SMILES,Srxn1-GFP intensity median modified Z-score
1,CC(CCC(=O)O)C1CCC2C3CCC4CC(O)CCC4(C)C3CC(=O)C12C (stereo unspecified),0.291
2,C=CCOC(Cn1ccnc1)c1ccc(Cl)cc1Cl (stereo unspecified) [euspeclibcmpd2390],6.42 (active)
3,C[C@@H]1CN(c2c(F)c(F)c3c(=O)c(C(=O)O)cn(C4CC4)c3c2F)C[C@H](C)N1 [euspeclibcmpd981],-0.465
4,COc1ccc([C@@H]2CC(=O)c3c(O)cc(O)cc3O2)cc1O [euspeclibcmpd1483],0.0163
5,NC(COP(=O)(O)O)C(=O)O (stereo unspecified) [euspeclibcmpd1153],-0.195
6,COc1cccc(OC)c1C(=O)NC1C(=O)N2C1SC(C)(C)C2C(=O)O (stereo unspecified) [euspeclibcmpd2201],0.364
7,c1ccc(-c2ccc(C(c3ccccc3)n3ccnc3)cc2)cc1 (stereo unspecified) [euspeclibcmpd741],3.36 (active)
8,COc1cccc2c(O)c3c(O)c4c(c(O)c3c(O)c12)=C(OC1C[C@H](N)[C@H](O)[C@H](C)O1)C[C@](O)(C(=O)CO)C=4 (stereo partly specified) [euspeclibcmpd2291],0.455
9,CC(=O)OC1CCC23C(=O)OC45CCC(c6coc(O)c6)C4(C)CCC2C5CCC3(O)C1 (stereo unspecified) [euspeclibcmpd1387],-1.25
10,COc1cc([C@H]2Oc3cc(C4Oc5cc(O)cc(O)c5C(=O)C4O)ccc3O[C@@H]2CO)ccc1O (stereo partly specified) [euspeclibcmpd2298],-0.00238
11,COc1cccc(-c2cc(=O)c3ccc(OC)cc3o2)c1 [euspeclibcmpd2098],1.56
12,CN1CCN(CCCN2c3ccccc3Sc3ccc(C(F)(F)F)cc32)CC1 [euspeclibcmpd306],0.328
13,C=C(C)[C@@H]1CC[C@]2(C)CC[C@]3(C)[C@@H](CCC4[C@@]5(C)CC[C@H](O)C(C)(C)C5CC[C@]43C)C12 (stereo partly specified) [euspeclibcmpd1455],-0.31
14,O=C(c1ccccc1Nc1cccc(C(F)(F)F)c1)N1CCC1,1.38
15,C=C(C)[C@@H]1CC[C@]2(CO)CC[C@]3(C)[C@H](CCC4[C@@]5(C)CC[C@H](O)C(C)(C)C5CC[C@]43C)C12 (stereo partly specified) [euspeclibcmpd1538],10.7 (active)
16,CON=C(C(=O)N[C@@H]1C(=O)N2C(C(=O)O)=C(COC(C)=O)CS[C@H]12)c1csc(=N)[nH]1 [euspeclibcmpd2262],-0.173
17,COc1cc([C@@H]2c3cc4c(cc3C(OC3O[C@@H]5COC(C)O[C@H]5[C@H](O)[C@H]3O)C3COC(=O)C32)OCO4)cc(OC)c1O (stereo partly specified) [euspeclibcmpd356],2.43 (active)
18,COCC1(C)NC(=O)N(CCC(=O)Nc2cc(C)on2)C1=O (stereo unspecified),1.16
19,COC(=O)CCC(C)C1CCC2C3CC[C@@H]4C[C@H](O)CC[C@]4(C)C3C[C@H](O)[C@]12C (stereo partly specified) [euspeclibcmpd1611],-0.0244
20,CCN(CC)Cc1ccc(N=c2cc[nH]c3cc(Cl)ccc23)cc1O [euspeclibcmpd22],3.72 (active)
21,Cc1ccc(-n2c(C)cc(C(=O)COC(=O)C3CC4C=CC3C4)c2C)cc1C (stereo unspecified),0.589
22,CCc1c(C)cn(C(=O)NCCc2ccc(S(=O)(=O)NC(=O)N[C@H]3CC[C@H](C)CC3)cc2)c1O [euspeclibcmpd697],-0.793
23,COc1cc(Cc2c[nH]c(=N)[nH]c2=N)cc(OC)c1OC [euspeclibcmpd310],0.316
24,CCC(N)C12CC3CC(CC(C3)C1)C2 (stereo unspecified),0.333

row,SMILES,Srxn1-GFP intensity median modified Z-score
1,CC(=O)NCCc1ccc(O)c(C2C(=O)C(=O)c3c(c(O)c4c(C(=O)O)c(C(=O)O)c(O)cc4c3O)C2=O)c1 (stereo unspecified) [euspeclibcmpd1580],-0.208
2,CC=C(c1ccc(O)cc1)C(CC)c1ccc(O)cc1 (stereo unspecified) [euspeclibcmpd93],0.179
3,CC(C)=CCCC(C)C1CC[C@@]2(C)C3=C(CC[C@]12C)C1(C)CC[C@H](O)C(C)(C)C1CC3 (stereo partly specified) [euspeclibcmpd2336],0.013
4,C#C[C@]1(O)CCC2C3CCC4=Cc5oncc5C[C@]4(C)C3CC[C@@]21C (stereo partly specified) [euspeclibcmpd81],-0.371
5,CN(C)CC(=O)OCC(=O)C(O)C(O)C(O)C(O)O (stereo unspecified) [euspeclibcmpd2264],-0.422
6,Cc1cc(C)c2c(=O)c3c(oc2c1)C(=O)N(Cc1ccc(F)cc1)C3c1cccc(O)c1 (stereo unspecified),1.43
7,O=C1C=CC(=C(c2ccc(O)cc2)c2ccc(O)cc2)C=C1 [euspeclibcmpd1770],19.5 (active)
8,CONC(=O)c1cc(-c2ccccc2)nc2ccccc12,1.04
9,CN(C)CCCOc1nn(Cc2ccccc2)c2ccccc12 [euspeclibcmpd892],-0.182
10,Cn1c(=O)c2c(ncn2CC2OCCO2)n(C)c1=O [euspeclibcmpd483],-0.13
11,CCCCCCCCCCCCCCCC[N+](C)(C)C [euspeclibcmpd1124],7.69 (active)
12,CC(COc1ccccc1)N(CCCl)Cc1ccccc1 (stereo unspecified) [euspeclibcmpd203],3.84 (active)
13,CCN1CCN(C(=O)NC(C(=O)NC2C(=O)N3C(C(=O)O)=C(CSc4nnnn4C)CSC23)c2ccc(O)cc2)C(=O)C1=O (stereo unspecified) [euspeclibcmpd431],-0.443
14,OC[C@H]1O[C@H](Oc2cc(O)cc(C=Cc3ccc(O)cc3)c2)[C@H](O)[C@@H](O)[C@@H]1O [euspeclibcmpd1401],-0.514
15,COc1ccc2c(c1)OCC(Cc1ccc(O)c(OC)c1)C2=O (stereo unspecified) [euspeclibcmpd1837],0.677
16,CCCc1nc(C)c2c(=O)[nH]c(-c3cc(S(=O)(=O)N4CCN(CC)CC4)ccc3OCC)nn12 [euspeclibcmpd760],-0.393
17,CSc1ccc2c(c1)C(N1CCN(C)CC1)Cc1ccccc1S2 (stereo unspecified) [euspeclibcmpd1144],28.4 (active)
18,Cc1nc(=N)c(C[n+]2csc(CCO)c2C)c[nH]1 [euspeclibcmpd454],-0.15
19,O=C(Oc1cc(O)cc2c1CC(OC(=O)c1cc(O)c(O)c(O)c1)C(c1cc(O)c(O)c(O)c1)O2)c1cc(O)c(O)c(O)c1 (stereo not drawn) [euspeclibcmpd1839],-0.336
20,CNC[C@@H](O)c1ccc(O)c(O)c1 [euspeclibcmpd110],-0.782
21,COc1cc([C@@H]2c3cc4c(cc3C(O[C@@H]3O[C@@H]5CO[C@@H](c6cccs6)OC5[C@H](O)[C@H]3O)C3COC(=O)C32)OCO4)cc(OC)c1O (stereo partly specified) [euspeclibcmpd647],8.51 (active)
22,CC(C)C(=O)C1C(=O)O[C@@H](c2ccoc2)[C@]2(C)C(O)[C@@H](O)[C@@]34OC5(C)OC67CC(C)(C(O)[C@]6(O)[C@@H](O)[C@]3(O5)C12)[C@H](CC(=O)O)[C@]74C (stereo partly specified) [euspeclibcmpd1385],-0.12
23,CC(CCC(=O)O)[C@H]1CCC2C3CC[C@@H]4CCCC[C@]4(C)C3CC[C@@]21C (stereo partly specified) [euspeclibcmpd1329],1.64
